Source: PubChem BioAssay
Shown are actives, neighbours in structure and some others; about 4.1% of the full set was active somewhere.
DAX1 inh-1: NR0B1 (DAX1) inhibition. P51843. hit rate 0.99% among 340,000. HEK293 Gal4-DAX1 luciferase reporter, luminescence. inhibition, % at 6.75 µM;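 active means inhibition above the mean over all tested compounds plus 3 SD, cut at about 4.2% in these data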;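 further: 0% = DAX1-transfected cells with DMSO and 100% = empty-vector control cells with DMSO; inhibition shows as a rise in luminescence from relieved DAX1 repression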
Target sequence (P51843 207-470 limits assumed): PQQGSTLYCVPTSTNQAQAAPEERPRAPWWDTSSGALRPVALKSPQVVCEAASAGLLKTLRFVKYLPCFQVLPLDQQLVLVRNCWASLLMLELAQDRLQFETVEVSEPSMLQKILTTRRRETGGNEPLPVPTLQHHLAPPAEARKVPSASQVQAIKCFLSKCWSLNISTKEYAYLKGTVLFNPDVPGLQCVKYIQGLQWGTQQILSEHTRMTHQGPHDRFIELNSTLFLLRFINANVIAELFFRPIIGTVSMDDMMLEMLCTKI
DAX1 inh-2: blocks DAX1 repression of SF-1 activated StAR promoter; hit rate 1.1% among 370,000; inhibition, % at 6.8 µM; HEK293T StAR-luciferase reporter, SF-1/DAX-1 repression relief;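 active means inhibition above the mean over all tested compounds plus 3 SD, cut at about 3.6% in these data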;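 further: 0% = DAX-1 cells with DMSO and 100% = cells lacking DAX-1 with DMSO; higher inhibition means more luminescence from relief of DAX-1 repression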
hgDAF-12 ag: activates the H. glycines DAF-12 receptor ligand-binding domain; HEK293 GAL4-hgDAF12 UAS-luciferase reporter, agonist luminescence; normalized to butyrate control; activation, % at 6.8 µM; AID 687014; hit rate 1.8% among 370,000;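 active means activation above a cutoff set at the mean of all screened compounds plus 3 SD, cut at about 10% in these data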;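 further: 0% = DMSO wells and 100% = sodium butyrate wells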
ssDAF12 agonist: S. stercoralis DAF-12 activation, primary screen. HEK293 ssDAF-12/GRIP1 lit1-tk-luc reporter, luminescence; % of 3 µM dafachronic acid response. hit rate 1% among 370,000. activation, % at 6.8 µM;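 active means activation above the mean over all tested compounds plus 3 SD, cut at about 0.9% in these data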;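 further: 0% = DMSO-only wells and 100% = 3 µM delta7-dafachronic acid wells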
hcDAF12 agonist: H. contortus DAF-12 activation, primary screen | HEK293 hcDAF-12 lit1-tk-luc reporter, luminescence; 0% DMSO, 100% Δ7-dafachronic acid | activation, % at 6.8 µM | AID 652067 | hit rate 1.4% among 370,000;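 active means activation above the mean of all tested compounds plus 3 SD, cut at about 5.5% in these data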;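 further: 100% = response to 3 µM Δ7-dafachronic acid high control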
LXR ag: counter-screen for hcDAF-12 agonists: agonists of human LXR-beta. HEK293 Gal4-LXR tk-luc reporter, luminescence, 24 h; normalized: DMSO 0%, positive control 100%. 3,400 tested, under 10 active. activation, % at 6.8 µM. AID 743027. shares compounds with hcDAF12 agonist;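 active means mean percent activation of the reporter above a cutoff set as the average over tested compounds plus their standard deviation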
hcDAF12 ag: hcDAF-12 agonism, confirmation assay; shares compounds with hcDAF12 agonist; HEK293 hcDAF-12 lit1-tk-luc reporter, luminescence; % of Δ7-dafachronic acid response; activation, % at 6.8 µM; hit rate 61% among 3,400; AID 743032;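 active means mean activation across triplicate tests above the threshold derived from the earlier primary screen, cut at about 5.5% in these data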;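 further: 0% = DMSO only wells and 100% = 3 µM Δ7-dafachronic acid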
hgDAF12 conf: hgDAF-12 agonism, confirmation assay; HEK293 GAL4-hgDAF12 luciferase reporter, agonist mode; percent of butyrate response; hit rate 80% among 3,300; activation, % at 6.8 µM; AID 743050; shares compounds with hgDAF-12 ag;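 active means mean activation over triplicate wells above the hit cutoff derived from the earlier primary screen, cut at about 11% in these data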;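 further: 0% = DMSO low control and 100% = 2 mM sodium butyrate high control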
LXR ag 2: counter-screen for DAF-12 agonists: agonists of human LXR-beta; activation, % at 6.8 µM; HEK293 Gal4-LXR luciferase reporter, 24 h; shares compounds with hgDAF-12 ag; 3,300 tested, under 10 active;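 active means mean activation of the triplicate above a set limit carried over from the primary screen, none filed active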
An asterisk follows results filed as active; nt = no result shown.

SMILES	DAX1 inh-1	DAX1 inh-2	hgDAF-12 ag	ssDAF12 agonist	hcDAF12 agonist	LXR ag	hcDAF12 ag	hgDAF12 conf	LXR ag 2
COC(=O)[C@]12C[C@H](CC(=O)N3CCN(C(=O)C4CC4)CC3)C(=O)N(Cc3ccc(Cl)cc3Cl)C1=C[C@H](COCc1ccccc1)O[C@@H]2C	nt	-1	0	-1	-3	nt	nt	nt	nt
S=C(Nc1ccc(Cl)cc1)c1nc2ccccc2[nH]1	2	4	18*	0	7.3*	1	6.5*	16*	1
COc1ncc(-c2cc(C(C)=O)c3n(c2=O)CCC3)c(OC)n1	nt	0	3	-1	-1	nt	nt	nt	nt
O=C(COc1ccccc1)N1CCc2ccccc21	1	1	14*	-1	8.5*	1	6.4*	12*	1
Cc1ccc2nc(-c3cccc(Cl)c3)c(Cc3ccccc3C(F)(F)F)n2c1	nt	3	9	0	5	nt	nt	nt	nt
Cc1c(C)n(C)c2ccc([N+](=O)[O-])cc12	3	1	-2	-1	-2	nt	nt	nt	nt
COc1cccc(NC(=O)Cc2nnc(SCC(=O)NC3=NCCS3)n2C)c1	2	0	2	-1	-1	nt	nt	nt	nt
COCCN1Cc2cc(C(=O)OC)c3c(c2C1=O)c1cc(OC)ccc1n3S(=O)(=O)c1ccc(F)cc1	nt	0	-3	-1	-1	nt	nt	nt	nt
O=C(NC1CCCCN(Cc2ccc(Cl)cc2)C1=O)c1ccccc1 (centres undefined)	nt	-1	2	-1	-1	nt	nt	nt	nt
COc1ccc(N/C=C\C(=O)c2ccc(C)cc2)cc1OC	1	0	1	-1	-1	nt	nt	nt	nt
COc1cccc(-c2nc3ccccc3s2)c1	1	4.4*	17*	1.7*	15*	2	11*	27*	1
CN(C)c1cccc(-c2cnc(N3CCC(C(N)=O)CC3)s2)c1	nt	nt	17*	1.8*	6.7*	2	6.0*	19*	1
Cc1ccc(NC(=O)C(=O)c2c[nH]c3ccccc23)cc1	3	2	20*	1	7.2*	2	5	22*	1
c1ccc2c(-c3csc(-c4ccncc4)n3)c[nH]c2c1	-1	1	28*	1.6*	13*	1	14*	15*	0
COc1ccc2c(c1)CC/C(=C/c1ccco1)C2=O	2	4.2*	16*	0	8.6*	2	6.2*	16*	1
CCN(CC)c1ccc(/C=N/N(c2ccccc2)c2ccccc2)c(O)c1	0	0	6	1.1*	12*	0	5	nt	nt
COc1ccc(-n2nc3ccccc3n2)cc1	1	0	4	0	2	nt	nt	nt	nt
NS(=O)(=O)c1ccc(N/C=C\C(=O)c2ccc(F)cc2)cc1	1	4.2*	16*	0	6.7*	1	5	13*	1
COC(=O)[C@]12C[C@H](CC(=O)N3CCSCC3)C(=O)N(CCc3ccc(OC)c(OC)c3)C1=C[C@H](C(C)(C)C)O[C@@H]2C	nt	0	-2	-1	-2	nt	nt	nt	nt
CC(=O)Nc1cccc(-c2csc(Nc3ccc(C)cn3)n2)c1	0	5.5*	17*	1	13*	2	8.3*	21*	1
C=C(O[C@H]1[C@H](O)CC=C(C(=O)O)[C@@H]1O)C(=O)O	nt	0	4	-1	1	nt	nt	nt	nt
C/C(=N\Nc1ncc(Cl)cc1Cl)c1ccc(OC(F)F)cc1	0	1	20*	-1	6.6*	0	-1	0	0
